Laboratory results from PubChem BioAssay (EPA / NIEHS).
“And” between values parts separate entries of the source, which are not always exact repeats. Identical values can stand only once. Some structures have more than one record in an assay (separate samples or runs), and their calls can disagree. The source made the active and inactive calls. Rule for the calls: active = hit-call score of the fitted dose curve at least 0.9, where 1 is the maximum; inactive = score below 0.9.

Experiments:
[1] = read-out: Actin alpha 1 (ACTA1), ACTA1 (gene 58); test: BSK_MyoF_ACTA1: BioMAP Diversity Plus: MyoF Assay for Actin alpha 1 (ACTA1) Biomarker Activity (AID 2284244); conditions: primary human lung fibroblasts
Summary of the method: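 Cells were exposed to chemical for 24 h before a-SMA levels were quantified by ELISA in human lung fibroblasts. Increases were fitted against DMSO as negative control; parallel SRB staining (0.1% after 10% TCA fixation, 560 nm) assessed cytotoxicity.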

[2] = read-out: Interleukin 2 (IL2), IL2 (gene 3558); test: BSK_BT_xIL2: BioMAP Diversity Plus: BT Assay for Interleukin 2 (IL2) Biomarker Activity (AID 2284245); conditions: primary human B cells with PBMC
Summary of the method: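 The BT system combines human B cells with peripheral blood mononuclear cells. Twenty-four hours after chemical dosing, secreted IL-2 was measured with xMAP bead technology, and responses were analyzed as increases over DMSO controls.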

[3] = read-out: Basic fibroblast growth factor (bFGF), FGF2 (gene 2247); test: BSK_MyoF_bFGF: BioMAP Diversity Plus: MyoF Assay for Basic fibroblast growth factor (bFGF) Biomarker Activity (AID 2284246); conditions: primary human lung fibroblasts
Summary of the method: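 Chemicals are added to human lung fibroblast cultures and incubated 24 h. bFGF is then measured by ELISA, while parallel cultures receive SRB staining for total protein as a cytotoxicity check. Data are fitted upward against DMSO.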

[4] = read-out: Collagen IV, COL4A1 (gene 1282); test: BSK_MyoF_CollagenIV: BioMAP Diversity Plus: MyoF Assay for Collagen IV Biomarker Activity (AID 2284247); conditions: primary human lung fibroblasts
Summary of the method: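 Human lung fibroblast system, 24 h chemical exposure. Endpoint: Collagen IV by ELISA, upward fit vs DMSO.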

[5] = read-out: Monokine induced gamma interferon (MIG), CXCL9 (gene 4283); test: BSK_KF3CT_MIG: BioMAP Diversity Plus: KF3CT Assay for Monokine induced gamma interferon (MIG) Biomarker Activity (AID 2284248); conditions: primary human keratinocytes with fibroblasts
Summary of the method: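 Human keratinocyte–foreskin fibroblast co-culture; MIG measured by ELISA 24 h after chemical dosing, fitted upward versus DMSO. Cytotoxicity was assessed in parallel cultures by SRB total-protein staining read at 560 nm.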

[6] = read-out: Vascular cell adhesion molecule 1 (VCAM1), VCAM1 (gene 7412); test: BSK_BF4T_VCAM1: BioMAP Diversity Plus: BF4T Assay for Vascular cell adhesion molecule 1 (VCAM1) Biomarker Activity (AID 2284249); conditions: primary human bronchial epithelial cells with fibroblasts
Summary of the method: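 Cell-surface VCAM-1 quantified by ELISA after 24 h chemical exposure of human bronchial epithelial/dermal fibroblast co-cultures, with SRB staining in parallel wells for cytotoxicity; DMSO baseline, positive-direction fitting.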

[7] = read-out: Collagen I, COL1A1 (gene 1277); test: BSK_hDFCGF_CollagenI: BioMAP Diversity Plus: hDFCGF Assay for Collagen I Biomarker Activity (AID 2284250); conditions: primary human foreskin fibroblasts
Summary of the method: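 Collagen I ELISA, primary human foreskin fibroblasts, 24 h chemical exposure, DMSO = negative control/baseline, positive fitting direction.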

[8] = read-out: Interferon-inducible T-cell alpha chemoattractant (ITAC), CXCL11 (gene 6373); test: BSK_hDFCGF_ITAC: BioMAP Diversity Plus: hDFCGF Assay for Interferon-inducible T-cell alpha chemoattractant (ITAC) Biomarker Activity (AID 2284251); conditions: primary human foreskin fibroblasts
Summary of the method: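 Chemical dosing of primary human foreskin fibroblast cultures preceded ELISA measurement of I-TAC at 24 h. Response was analysed in the positive direction using DMSO as baseline, while parallel SRB staining measured cytotoxicity.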

[9] = read-out: Plasminogen activator inhibitor-1 (PAI1), SERPINE1 (gene 5054); test: BSK_KF3CT_PAI1: BioMAP Diversity Plus: KF3CT Assay for Plasminogen activator inhibitor-1 (PAI1) Biomarker Activity (AID 2284252); conditions: primary human keratinocytes with fibroblasts
Summary of the method: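 Cells (human keratinocytes co-cultured with foreskin fibroblasts) are exposed to test chemical for 24 h. PAI-1 is then measured by ELISA and analysed for signal gain against DMSO.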

[10] = read-out: Monocyte Chemoattractant Protein-1 (MCP1), CCL2 (gene 6347); test: BSK_IMphg_MCP1: BioMAP Diversity Plus: IMphg Assay for Monocyte Chemoattractant Protein-1 (MCP1) Biomarker Activity (AID 2284253); conditions: primary human endothelial cells with macrophages
Summary of the method: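 ELISA readout of MCP-1 at 24 hours in IMphg co-cultures of venular endothelial cells and macrophages, normalised to DMSO; parallel cultures stained with sulforhodamine B for overt cytotoxicity.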

[11] = read-out: Interleukin-8 (IL8), CXCL8 (gene 3576); test: BSK_KF3CT_IL8: BioMAP Diversity Plus: KF3CT Assay for Interleukin-8 (IL8) Biomarker Activity (AID 2284254); conditions: primary human keratinocytes with fibroblasts
Summary of the method: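 Human keratinocyte/foreskin fibroblast co-culture dosed 24 h; IL-8 measured by ELISA relative to DMSO. Parallel cultures stained with SRB for total protein to flag cytotoxicity.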

[12] = read-out: Macrophage Inflammatory Protein-1 Alpha (MIP1a), CCL3 (gene 6348); test: BSK_IMphg_MIP1a: BioMAP Diversity Plus: IMphg Assay for Macrophage Inflammatory Protein-1 Alpha (MIP1a) Biomarker Activity (AID 2284255); conditions: primary human endothelial cells with macrophages
Summary of the method: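 MIP-1a protein levels were quantified by ELISA after 24 h treatment of human endothelial cell–macrophage co-cultures, compared with DMSO. Parallel cultures were fixed with TCA and stained with 0.1% SRB to gauge overt cytotoxicity.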

[13] = read-out: Plasminogen activator inhibitor-1 (PAI1), SERPINE1 (gene 5054); test: BSK_MyoF_PAI1: BioMAP Diversity Plus: MyoF Assay for Plasminogen activator inhibitor-1 (PAI1) Biomarker Activity (AID 2284256); conditions: primary human lung fibroblasts
Summary of the method: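 Primary human lung fibroblasts treated with chemical for 24 h; PAI-1 levels quantified by ELISA relative to DMSO. Cytotoxicity was assessed in parallel cultures by SRB total-protein staining (0.1% SRB after 10% TCA fixation, 560 nm).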

CD69, CD69 (gene 969) = test: BSK_IMphg_CD69: BioMAP Diversity Plus: IMphg Assay for CD69 Biomarker Activity (AID 2284257); conditions: primary human endothelial cells with macrophages
Summary of the method: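 Readout is ELISA for CD69 in primary human venular endothelial cell/macrophage co-culture, taken at 24 h post-dosing. SRB staining of parallel cultures gauged overt cytotoxicity; signal increase versus DMSO defined activity.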

[14] = read-out: Eotaxin 3, CCL26 (gene 10344); test: BSK_BF4T_Eotaxin3: BioMAP Diversity Plus: BF4T Assay for Eotaxin 3 Biomarker Activity (AID 2284258); conditions: primary human bronchial epithelial cells with fibroblasts
Summary of the method: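 ELISA measurement of Eotaxin-3 after 24 h chemical exposure in a bronchial epithelial/dermal fibroblast co-culture, with DMSO as baseline. Parallel SRB staining (0.1% SRB after 10% TCA fixation, 560 nm) flagged overt cytotoxicity.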

[15] = read-out: Monocyte Chemoattractant Protein-1 (MCP1), CCL2 (gene 6347); test: BSK_BF4T_MCP1: BioMAP Diversity Plus: BF4T Assay for Monocyte Chemoattractant Protein-1 (MCP1) Biomarker Activity (AID 2284259); conditions: primary human bronchial epithelial cells with fibroblasts
Summary of the method: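 MCP-1 ELISA readout taken 24 h after dosing in the BF4T system (bronchial epithelial cells plus dermal fibroblasts). Parallel SRB total-protein staining flagged cytotoxicity; DMSO served as baseline, positive fitting direction.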

[16] = read-out: Intercellular Adhesion Molecule 1 (ICAM1), ICAM1 (gene 3383); test: BSK_BF4T_ICAM1: BioMAP Diversity Plus: BF4T Assay for Intercellular Adhesion Molecule 1 (ICAM1) Biomarker Activity (AID 2284260); conditions: primary human bronchial epithelial cells with fibroblasts
Summary of the method: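 ICAM-1 levels measured by ELISA after 24 h chemical treatment of bronchial epithelial cell/dermal fibroblast co-cultures, read against DMSO baseline. Overt cytotoxicity checked in parallel cultures by sulforhodamine B staining.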

[17] = read-out: Interleukin-8 (IL8), CXCL8 (gene 3576); test: BSK_MyoF_IL8: BioMAP Diversity Plus: MyoF Assay for Interleukin-8 (IL8) Biomarker Activity (AID 2284261); conditions: primary human lung fibroblasts
Summary of the method: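 Human lung fibroblast (MyoF system) cultures dosed for 24 h, then IL-8 measured by ELISA. Response taken relative to DMSO; parallel SRB total-protein staining for cytotoxicity.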

CD90, THY1 (gene 7070) = test: BSK_BF4T_CD90: BioMAP Diversity Plus: BF4T Assay for CD90 Biomarker Activity (AID 2284262); conditions: primary human bronchial epithelial cells with fibroblasts
Summary of the method: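 CD90 levels by ELISA after 24 h treatment of human bronchial epithelial cell/dermal fibroblast cultures, analysed versus DMSO. Overt cytotoxicity checked in parallel cultures by sulforhodamine B staining.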

[18] = read-out: Interleukin-8 (IL8), CXCL8 (gene 3576); test: BSK_BF4T_IL8: BioMAP Diversity Plus: BF4T Assay for Interleukin-8 (IL8) Biomarker Activity (AID 2284263); conditions: primary human bronchial epithelial cells with fibroblasts
Summary of the method: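 Human bronchial epithelial cells with dermal fibroblasts co-culture; IL-8 measured by ELISA 24 hours after dosing, fitted vs DMSO. Cytotoxicity tracked in parallel cultures by SRB total-protein staining.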

## CCNS(=O)(=O)C(F)(F)C(F)(F)C(F)(F)C(F)(F)C(F)(F)C(F)(F)C(F)(F)C(F)(F)F
[1]
  AC50: 21.5 µM (active) and 30 µM (active)
[2]
  outcome: inactive
[3]
  AC50: 46.5 µM (active) and 50.8 µM (active)
[4]
  AC50: 54.7 µM (active) and 7.29 µM (active)
[5]
  AC50: 46 µM (active)
  outcome: inactive
[6]
  AC50: 15.4 µM (active) and 14.3 µM (active)
[7]
  AC50: 46.9 µM (active) and 38.3 µM (active)
[8]
  AC50: 24.8 µM (active) and 27.5 µM (active)
[9]
  AC50: 39.7 µM (active) and 39.3 µM (active)
[10]
  AC50: 41.4 µM (active) and 36.9 µM (active)
[11]
  outcome: inactive
[12]
  AC50: 35 µM (active)
  outcome: inactive
[13]
  AC50: 58.4 µM (active) and 51.1 µM (active)
CD69, CD69 (gene 969)
  AC50: 38.4 µM (active) and 39.2 µM (active)
[14]
  AC50: 7.65 µM (active) and 6.97 µM (active)
[15]
  AC50: 18.6 µM (active) and 22.6 µM (active)
[16]
  AC50: 30 µM (active) and 25 µM (active)
[17]
  AC50: 41.5 µM (active) and 45.6 µM (active)
CD90, THY1 (gene 7070)
  outcome: inactive
[18]
  outcome: inactive
